SARS PLP yeast: inhibitors of SARS-CoV papain-like protease in yeast; S. cerevisiae expressing SARS-CoV PLpro, growth rescue; Potency, µM (top dose mostly 32.9 µM), for the others: at the highest dose activity, positive = growth rescue, actives largely listed as activators; 330,000 compounds, 0.19% hits; AID 485353; calls by dose curve; also: 0% is about no effect; nearly all actives have a fitted effect of over 55% in size
Pf growth 96h: P. falciparum growth inhibition at 96 hours | 320,000 compounds, 6.9% hits | Potency, µM (titrated, usually from 28.7 µM), without a hit: top-dose activity change, negative = inhibition, hits mostly inhibitors | P. falciparum luciferase reporter growth, 96 h | AID 504834; also: % is scaled to controls: 0 for no effect and ±100 for the full control effect
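Readout is luminescence from an integrated firefly luciferase in P. falciparum. Red cells, 2% hematocrit and 0.05% parasitemia final, were cultured with compound through two parasite generations (96 hours) at 37 C, 5% CO2.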
AMA1 RON2 block: inhibitors of Plasmodium falciparum AMA1-RON2 interaction; AlphaScreen AMA1-biotinylated RON2 peptide binding; Potency, µM (series often up to 58.2 µM), for the others: at the highest dose activity change, negative = inhibition, actives largely listed as inhibitors; 360,000 compounds, 0.2% hits;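 also: 0% = vehicle wells and -100% = peptide control; nearly all actives have a fitted effect of over 45% in size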
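AMA1 (3D7) with his tag at 25 nM final met compounds first, then biotinylated RON2 peptide at 25 nM; detection used donor plus acceptor beads, 10 µg/mL apiece, read by AlphaScreen after 30 min at room temperature.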
Pf growth 48h: P. falciparum growth inhibition at 48 hours (one generation); P. falciparum luciferase growth in erythrocytes, 48 h; Potency, µM (highest dose often 28.7 µM), inactives show at the highest dose activity change, negative = inhibition, most hits filed as inhibitors; 310,000 compounds, 5.9% hits; AID 504832; also: % is scaled to controls: 0 for no effect and ±100 for the full control effect
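First compound was added to culture medium, then infected red cells at 0.1% parasitemia and 2% hematocrit (final). After incubation at 37 C under 5% CO2, luciferase detection reagent was dispensed and light output recorded.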
* hit, by the source's call; ? = inconclusive; . = not tested or not shown; ! = not active in a repeat; [ ] = another dose, or the depositor's remark. The list is not random: actives were taken first. Their share in the collection is about 9.4%. Unless noted, calls follow the shape of the dose curve; as a rule, active = well fitted curve in the direction sought with a large enough effect; inconclusive = small, poorly fitted or top-dose-only effect, or another doubt; inactive = no such curve, though single readings can be large; an effect the other way counts as inactive or inconclusive. Potency is read from the fitted curve at half-maximal effect.

SMILES | SARS PLP yeast | Pf growth 96h | AMA1 RON2 block | Pf growth 48h
Cc1cn([C@H]2C[C@H](N=[N+]=[N-])[C@@H](CO)O2)c(=O)[nH]c1=O | 1.8% | 3.9% | 12.3% | -17.2%
COc1ccc(CNCC(O)(c2ccccc2)c2ccc(F)cc2)cc1OC (stereo not given) | -1.2% | 8.28µM* | 0.2% | 7.38µM*
COc1cc(OC)cc(-c2cc3nc4c(c(N5CCN(c6ncccn6)CC5)n3n2)CCCC4)c1 | 0.5% | 4.5% | 10.2% | 1.31µM*
COc1ccccc1N1CCN(C(=O)c2ccc(C(C)(C)C)cc2)CC1 | 8.7% | . | -8.4% | ?
COc1ccc(OC)c(N(CC(=O)NCc2ccncc2)S(C)(=O)=O)c1 | . | 7.6% | -0.4% | 14.1%
COc1cccc(OCC(O)CNC2CCCC2)c1 (stereo not given) | 0.7% | ? | 0.0% | 1.5%
CC(C)(C)C(=O)N1CCN(c2ccnc3cc(Cl)ccc23)CC1 | 2.7% | 10.8% | 0.0% | ?
COc1cccc(CNC(=O)C2CCN(S(=O)(=O)N3CCCC3)CC2)c1 | 5.5% | 33.2% | -0.8% | 1.1%
O=C(Nc1ccccc1)Nc1ccccc1C(=O)NCC1CC1 | -1.4% | 11.6% | -10.8% | ?
COC(=O)C1=C(C)N(CC2CC2)C(=NCc2cc(OC)c(OC)c(OC)c2)N[C@H]1c1ccccc1 | 0.1% | 11.7µM*! | 8.4% | 2.9%
CCN1C(=O)c2cccc3c(S(=O)(=O)N4CCCC4C(=O)O)ccc1c23 (stereo not given) | -0.6% | 15.5% | 6.4% | 25.9%
CC/C(=N\NC(=O)c1nnn(-c2nonc2N)c1-c1ccc2c(c1)OCO2)c1ccccc1 | 9.0% | ? | 22.4% | ?
NC(=O)CC[C@H](NC(=O)c1ccc(F)cc1)C(=O)OCC(=O)Nc1ccc(N2CCOCC2)cc1 | ? | 2.1% | -17.4%[2.32 µM] | -4.7%
O=C(O)c1ccccc1NS(=O)(=O)c1ccc2ccccc2c1 | -1.0% | 17.1% | ? | 6.7%
C[C@@H]1CN(C(=O)c2nc3ccc(Cl)cn3c2CNCC[C@@H]2C[C@@H]3C=C[C@H]2C3)C[C@H](C)O1 | 0.9% | ? | -10.6% | 8.28µM*
CCOCCCn1c(SCC(=O)Nc2cc(C(C)(C)C)nn2-c2ccccc2)nc2ccccc2c1=O | -8.7% | ? | -1.4%[2.32 µM] | 13.1µM*
O=C(CCC1CCN(C(=O)c2cncs2)CC1)Nc1ccccc1 | 1.2% | 11.5% | -1.0% | 6.5%
O=c1[nH]c(C2CCN(S(=O)(=O)c3ccc([N+](=O)[O-])cc3)CC2)nc2c1nnn2Cc1ccccc1 | 0.4% | 0.147µM* | -5.7% | 5.22µM*
O=C(Nc1ncc(Cc2cccc(Cl)c2)s1)c1ccc([N+](=O)[O-])cc1 | 13.1% | 13.1µM* | 33.0%[11.6 µM] | ?
COC(=O)c1c(NC(NC(=O)CC(C)C)C(Cl)(Cl)Cl)sc2c1CCC2 (stereo not given) | -79.3% | 11.7µM* | 24.8% | ?
CCN(CC)CCN(Cc1cc2cc(C)cc(C)c2[nH]c1=O)C(=S)NCc1ccco1 | 0.9% | 7.1% | -6.3% | ?
COc1cc(/C=C/C(=O)Nc2cccnc2)cc(OC)c1OC | 2.3% | 9.28µM* | 4.1% | -15.6%
Cc1ccccc1N1CCN(C(=O)c2ccc(Oc3ccc(C(F)(F)F)cn3)cc2)CC1 | -10.2% | 13.1µM* | 17.2% | 9.28µM*
Cn1c2ccccc2c(=O)c2cc(C#Cc3ccccn3)ccc21 | -5.7% | ? | 49.5% | 144.0%
CSC1=NCCN1C(=O)C12CC3CC(CC(C3)C1)C2 | 0.7% | ? | 5.4% | 9.28µM*
SMILES | SARS PLP yeast | Pf growth 96h | AMA1 RON2 block | Pf growth 48h
CN(CC(=O)N1CCN(c2ccccc2)CC1)S(=O)(=O)c1cnc[nH]1 | -6.8% | 31.2% | -0.8% | 9.9%
CCn1nc(C(=O)N2CCN(Cc3ccc4c(c3)OCO4)CC2)c2ccccc2c1=O | -3.2% | . | 2.9% | -3.0%
Cc1cc2ncc(C(=O)N=CN(C)C)cn2n1 | 0.0% | -6.3% | -7.9% | -11.1%
CCOc1cc(/C=C/c2nc3cc(C)c(C)cc3s2)ccc1OCC(=O)N1CCOCC1 | 12.4% | 10.4µM* | -6.6% | ?
COCCCn1c(=O)/c(=C\c2ccccc2OC(C)C)s/c1=C(/C#N)C(=O)Nc1ccc(C(=O)O)cc1 | 0.2% | 1.47µM* | -13.0% | 1.85µM*
CCOC(=O)C1(CC2CCCCO2)CCN(C(=O)Nc2ccccc2)CC1 (stereo not given) | -0.4% | -3.1% | -10.2% | ?
Cn1cc(C(=O)N2CCN(c3cccc(Cl)c3)CC2)c(=O)c2cc(S(=O)(=O)N3CCOCC3)ccc21 | 10.6% | 11.7µM* | -2.9% | -14.4%
Cc1ccc(NC(=O)c2cc(-c3cccs3)nc3ccccc23)nc1 | -0.3% | ? | -5.6% | ?

Source: PubChem (National Center for Advancing Translational Sciences (NCATS))
